# Source: PubChem BioAssay AID504466 (National Center for Advancing Translational Sciences (NCATS), 2011)
# The whole screen tested about 330,000 compounds, of which about 4,200 (1.3%) were called active. Where a call stands in place of a potency, no number is given. Not shown: some 6% with an inconclusive outcome. The call rests on the fitted dose curve; in most records, active means well fitted activation curve with a large enough effect; inconclusive means small, poorly fitted or top-dose-only effect; inactive means no such curve, though single readings can be large or run the other way. Many of the other results were omitted from the sample, so actives are more common in it than they were.
# Assay: qHTS screen for small molecules that induce genotoxicity in human embryonic kidney (HEK293T) cells expressing luciferase-tagged ELG1; further: nearly all actives have a fitted effect of over 60% in size
# Conditions: HEK293T ELG1-luciferase reporter, luminescence, 16 h; series mostly up to 46 µM
# Text: NIH Molecular Libraries Probe Production Network [MLPCN] NIH Chemical Genomics Center [NCGC] MLPCN Grant: 1 R03 MH092164-01 Assay Provider: Kyungjae Myung, NHGRI, NIH Keywords: MLPCN, qHTS, NCGC, genotoxicity, cancer Assay Overview: Cancer cells divide rapidly compared to normal cells in the body. During cell division, cancer cells need to duplicate their genome by DNA replication. The failure of genome duplication leads to cancer cells' death. Therefore, inhibitors of DNA replication could specifically kill cancer cells. Based on this concept, many chemotherapeutic agents were developed and have been used to treat cancer patients. However, there are a limited number of agents available in the clinical setting, and some of those that do exist have low efficacy and severe side effects. Therefore, if we can find the compounds that effectively block DNA replication either by directly damaging DNA or by inhibiting other cellular mechanisms, the options for cancer treatment will be broadened. With this in mind, we developed a quantitative high-throughput ELG1-luciferase reporter gene assay. Since the level of human ELG1 protein is enhanced in response to genetic stresses, increases in luciferase activity can be used to identify compounds that cause genetic stress.
# Assay Protocol Summary: For genotoxicity screening, 2,000 cells in 5 uL/well were dispensed into white, solid-bottom 1536-well plates using a solenoid-based dispenser. Following transfer of 23 nL compound or DMSO vehicle by a pin tool, the plates were incubated 16 hr at 37 °C and 5% CO2. 5 ul ONE-Glo (Promega) was then added to each plate and following a 30 min incubation at room temperature, luciferase activity was quantified on a ViewLux CCD-based plate reader.
# Potency means the concentration at half of the fitted maximal effect.
row,SMILES,Potency
1,CC[N+](C)(CC)CCC[n+]1c(-c2ccccc2)c2cc(N)ccc2c2ccc(N)cc21,inactive
2,Oc1ccc2c3c1OC1[C@H](O)CC[C@@]4(O)[C@@H](C2)N(CC2CC2)CC[C@]314 (stereo not given in full),inactive
3,COc1ccc(C2CC(c3cccs3)=NN2c2nc(C)c(C(C)=O)s2)cc1OC (stereo not given),20.6 µM (active)
4,c1cc2c(cc1C1OCC3C(c4ccc5c(c4)OCO5)OCC13)OCO2 (stereo not given),inactive
5,CN(C)C(=O)Oc1ccc(OCc2cccc[n+]2C)cc1,inactive
6,COC(=O)[C@@H]1C(OC(=O)c2ccccc2)CC2CCC1N2C (stereo not given in full),inactive
7,COC1=CC=C2[C@H]3Cc4ccc(OC)c5c4[C@@]2(CCN3C)C1O5 (stereo not given in full),inactive
8,CCOC(=O)c1c(-c2ccccc2)oc2ccc(OC(=O)N(C)C)cc12,inactive
9,O=C(/C=C/c1cccs1)c1cc(Cl)ccc1OC(=O)N1CCOCC1,inactive
10,O=C(OCCN1CCOCC1)C1(c2ccccc2)CCCC1,inactive
11,CN(C)C(=O)Oc1ccc2c(c1)O/C(=C\c1ccccc1)C2=O,20.6 µM (active)
12,C[C@]12CC[C@H](O)CC1=C([N+](=O)[O-])CC1C2CC[C@@]2(C)C1CC[C@@H]2O (stereo not given in full),inactive
13,CCC(=O)c1ccc(OCC(=O)N2CCN(CC(=O)Nc3ccc(C)cc3)CC2)cc1,inactive
14,O=C(OCC(=O)c1cccs1)C1=COCCO1,18.4 µM (active)
15,CC[C@H]1CN2CCc3cc(OC)c(OC)cc3[C@@H]2C[C@@H]1C[C@H]1NCCc2cc(OC)c(OC)cc21,inactive
